In the library only some 17% were active in any assay of this set; here they are far more common.
TDP1 cell CPT: DT40-hTDP1 cell growth loss with CPT; chicken DT40 Tdp1-/-;hTDP1 cells + 20 nM CPT, ATP luminescence, 48 h; Potency, µM (doses to about 46.2 µM), without a hit: at the top dose activity change, negative = growth inhibition, most hits filed as inhibitors; 420,000 compounds, 12% hits; AID 686979; also: % is scaled to controls: 0 for no effect and ±100 for the full control effect; nearly all actives have a fitted effect of over 55% in size
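Cell growth measured by CellTiter-Glo luminescence after a minimum 48 h, 37 C compound exposure with 20 nM CPT in Tdp1-knockout DT40 cells stably expressing hTDP1, seeded 400/well; qHTS titration format.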
TGFb SMAD3 inh: TGF-b pathway inhibition; HepG2 CAGA-GFP TGF-b/SMAD3 reporter, GFP fluorescence, 18 h; TGF-beta stimulated, 500 pg/mL final; 410,000 compounds, 1.2% hits; Potency, µM (series often up to 46.1 µM), for the others: top-dose activity, negative = inhibition, hits mostly inhibitors; AID 588855; also: % is scaled to controls: 0 for no effect and ±100 for the full control effect; nearly all actives have a fitted effect of over 65% in size
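GFP signal (ex488/em500-530) from TGF-beta-stimulated HEPG2 CAGA-GFP cells, 500 pg/mL final, 18 h at 37 degrees C in DMEM plus 1% FBS, normalized to unstimulated and DMSO-stimulated controls.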
HepG2 tox: kills HepG2 cells in TGF-b inhibitor counter-screen. 410,000 compounds, 0.76% hits. Potency, µM (highest dose often 46.1 µM), inactives show top-dose activity change, negative = cytotoxicity, actives largely listed as cytotoxic. HepG2 CAGA-GFP viability, ATP luminescence, 18 h
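HepG2 CAGA-GFP cells (1000/well, DMEM with 1% FBS) received compound, then TGF-beta at 500 pg/mL final, and were incubated 18 hours at 37 degrees C. Viability was read by CellTiter-Glo luminescence. Media-only wells were set as complete cell-killing and DMSO as no toxicity.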
TDP1 cell noCPT: qHTS for Inhibitors of human tyrosyl-DNA phosphodiesterase 1 (TDP1): qHTS in cells in absence of CPT; AID 686978, 2013; 420,000 compounds, 15% hits; Potency, µM (highest dose often 46.2 µM), without a hit: top-dose activity change, negative = growth inhibition, usual class: inhibitors; DT40 Tdp1-/- hTDP1 cells, no CPT, ATP luminescence, 48 h; also: % is scaled to controls: 0 for no effect and ±100 for the full control effect; nearly all actives have a fitted effect of over 55% in size
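Cells were dispensed at 400 per well, compounds added by pin tool, plates incubated ≥48 hr at 37 °C, then CellTiter-Glo added for 30 min at room temperature before luminescence reading. Line: DT40 Tdp1-/- complemented with hTDP1; camptothecin omitted.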
ATXN2 expr inh: reduces ATXN2 reporter expression in HEK-293 cells | HEK-293 ATXN2-luciferase reporter, luminescence, 24 h | Potency, µM (top dose mostly 57 µM), inactives show top-dose activity change, negative = inhibition, hits mostly inhibitors | 360,000 compounds, 0.72% hits; also: % is scaled to controls: 0 for no effect and ±100 for the full control effect; nearly all actives have a fitted effect of over 55% in size
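qHTS (up to 57 uM final) was run with 24 h compound exposure of reporter cells at 37 °C. Each well was multiplexed: SteadyGlo luminescence measured ATXN2-luciferase expression after a fluorogenic Gly-Phe-AFC viability readout (25 uM final).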
S2 tox: cell viability loss in ATXN counter-screen. 400,000 compounds, 0.49% hits. Potency, µM (highest dose often 56.7 µM), usual class: cytotoxic. S2 cells (HEK-293 line with an ATXN2-luciferase reporter) viability, CellTiter-Fluor protease fluorescence, 24 h; also: nearly all actives have a fitted effect of over 40% in size
Active calls of the source: *; i = inactive; ? = inconclusive; . = no result shown; ! = not active in a repeat. Calls follow the shape of the dose curve; as a rule, active = well fitted curve in the direction sought with a large enough effect; inconclusive = small, poorly fitted or top-dose-only effect, or another doubt; inactive = no such curve, though single readings can be large; an effect the other way counts as inactive or inconclusive. Potency is read from the fitted curve at half-maximal effect.

SMILES	TDP1 cell CPT	TGFb SMAD3 inh	HepG2 tox	TDP1 cell noCPT	ATXN2 expr inh	S2 tox
COc1ccc(CNC(=O)C(=O)Nc2c3c(nn2-c2ccccc2)CSC3)cc1	?	14.1%	-2.5%	?	-3.6%	i
O=C(NCc1ccco1)/C(=C/c1ccc(Br)cc1)NC(=O)c1ccco1	-18.2%	-5.0%	-11.6%	3.6%	-3.0%	i
COc1ccc2c(c1)-c1nc(NC(=O)c3ccc(OC)c(Br)c3)sc1CC2	?	-6.1%	-51.6%	8.2µM*	-25.6%	i
CCN1CCN(CCNC(=O)c2ccc3nc(-c4cccc(C)c4)c(-c4cccc(C)c4)nc3c2)CC1	16.4µM*	-1.0%	5.9%	16.4µM*	-12.5%	i
COc1ccccc1C(=O)Nc1ccc2c(c1)nc(CCNC(=O)c1ccco1)n2C	1.3µM*	?	-14.5%	0.92µM*	-13.5%	i
CCCCNC(=O)CCC(=O)Nc1ccc2nc(N3CCC(C)CC3)cc(C)c2c1	?	-28.9%	-31.6%	?	.	i
Cc1nn(C)c2c1c(C(F)(F)F)cc(=O)n2CC(=O)NCc1ccc(OC(C)C)cc1	-26.1%	5.1%	-9.1%	?	4.5%	i
O=C1c2ccccc2C(=O)N1c1nc(-c2ccc(F)cc2)cs1	-8.0%	41.9%	6.3%	?	.	.
Cc1ccc(S(=O)(=O)N2CCCCC2)cc1NC(=O)CSCC(=O)O	16.0%	-1.1%	-35.9%	-12.3%	-9.9%	i
O=C(c1ccccc1Br)N(Cc1ccccc1)c1ccccc1	20.6µM*	-29.6%	-19.4%	11.6µM*	-17.3%	i
O=C(COc1ccccc1)N1CCCC1	-1.6%	3.7%	21.9%	2.5%	.	?
Cc1ccccc1-n1c(SCC(=O)N/N=C/c2sccc2C)nc2ccccc2c1=O	-1.6%	1.3%	8.2%	-4.5%	3.2%	?
O=[N+]([O-])c1ccc(-c2c[nH]c(=S)[nH]2)cc1	16.4µM*	-5.6%	4.5%	?	.	i
COCCNC(=O)C1CCCN(C(=O)c2sc(-c3ccccc3)nc2C)CC1 (stereo not given)	13.2%	4.4%	11.7%	6.7%	7.7%	i
CCOc1ccc(NC(=O)c2oc3ccccc3c2NC(=O)C2CCCCC2)cc1	-16.2%	?	-3.7%	?	5.9%	i
CCc1sc(Nc2ccc(C)cc2Br)nc1-c1cc2cccc(OC)c2oc1=O	?	0.5%	-2.3%	?	11.9%	i
COc1ccc(Br)cc1CNC(=O)CCC(=O)N1CCSc2ccccc21	?	?	0.6%	20.6µM*	-7.8%	i
O=C(NCC1CCN(Cc2cccc(Cl)c2)CC1)Nc1ccc(F)c(Cl)c1	-85.1%	22.4µM*	-112.8%	?	?	22.4µM*
CCN1C=C(C(=O)c2ccccc2)C(=O)CC1	-36.4%	-3.2%	0.7%	4.3%	3.5%	i
O=C(N[C@@H](Cc1ccccc1)C(=O)OCc1ccccc1)c1nc[nH]c1C(=O)NCc1ccccc1	18.4µM*	-10.9%	-17.9%	?	4.7%	i
O=C(CN1CSCC1=O)N1CCN(S(=O)(=O)c2ccc(Cl)cc2)CC1	-7.1%	1.3%	19.6%	13.2%	8.4%	i
Cc1ccc(CN2CCC(CNC(=O)c3cc4ccc5cccnc5c4[nH]3)CC2)cc1	16.4µM*	?	12.6µM*	16.4µM*	.	.
CC(=O)NC(CC(C)C)C(=O)NC(Cc1ccccc1)C(=O)CCl (stereo not given)	2.31µM*	?	-43.7%	2.59µM*	5.8%	.
O=C1CCCCC1(CCc1ccncc1)CCc1ccncc1	18.4µM*	-17.4%	-17.4%	11.6µM*	-3.6%	i
CCOc1cc(/C=C2\SC(=N)N(c3nonc3N)C2=O)ccc1OCCN1CCOCC1	13µM*	-8.6%	0.8%	20.6µM*	.	?
SMILES	TDP1 cell CPT	TGFb SMAD3 inh	HepG2 tox	TDP1 cell noCPT	ATXN2 expr inh	S2 tox
COC(=O)C1CCN(C2CN(Cc3ccc(C)cc3)S(=O)(=O)C2)CC1 (stereo not given)	7.5%	-1.1%	-12.4%	-23.4%	3.1%	i
CC1=CC2=NC(=O)/C(=C\c3cccn3CCOc3ccccc3C)C(=N)N2O1	20.6µM*	?	-8.6%	?	?	?
COc1ccccc1CNC(=O)c1ccc2c(c1)nc(C)n2-c1ccccc1OC	?	3.2%	-5.1%	?	-12.1%	i
O=C(C=Cc1ccccn1)c1ccccc1O	2.91µM*	?	-42.3%	3.66µM*	?	.
CCOC(=O)Cc1csc(NC(=O)/C=C/c2ccco2)n1	-11.0%	?	-16.2%	-10.6%	0.6%	i
O=C(NCc1ccc2c(c1)CCN2C(=O)c1ccncc1)c1ccccc1Cl	-26.2%	-15.4%	-5.9%	?	.	.
CCCn1c2ccc(F)cc2c2nnc(SCCN3CCOCC3)nc21	18.4µM*	0.0%	2.1%	?	-4.0%	i
O=C(Nc1ccc(Cl)cc1Cl)[C@@H]1CC=C[C@@H]2CCN(Cc3ccccc3)C(=O)[C@@H]21	10µM*	-23.8%	-0.4%	?	.	.
CCCC(=O)Nc1nc(-c2ccc(Cl)s2)cs1	16.4µM*	-23.1%	-15.0%	5.8µM*	7.7%	i
CCCCCCn1nc(C(=O)Nc2nc3c(s2)CCCC3)c2ccccc2c1=O	14.6µM*	-15.4%	11.4%	?	-2.5%	i
CCN(CC)S(=O)(=O)c1ccc(N2CCOCC2)c(NC(=O)c2nn(C(C)C)c(=O)c3ccccc23)c1	10.3µM*	-0.8%	4.9%	5.17µM*	.	i
